# Results as given in PMC5700166.
# Numbering of substitutions follows the chain as printed.
# Key:
# Assay in all cases: protein-binding microarray (PBM); PBM: ~300 nM protein, 6 mM HEPES pH 7.8, 80 mM KCl, 0.5 mM EDTA, 0.5 mM EGTA, 6% glycerol, 35 ng/ul poly-dIdC, 1% milk, 1 h, room temperature; Ap Aiptasia and Nv Nematostella (sea anemones) / Co Capsaspora / Aq Amphimedon (sponge) / Dm Drosophila / Hu human; RHD is the Rel homology domain; high values mean tight binding
# Settings in all cases: dsDNA, one strand shown
# GST-Ap-NF-kB RHD = target: T1, GST-Ap-NF-kB RHD (Exaiptasia pallida (Aiptasia), UniProt A0A913YAJ5 2-422)
# T1 sequence: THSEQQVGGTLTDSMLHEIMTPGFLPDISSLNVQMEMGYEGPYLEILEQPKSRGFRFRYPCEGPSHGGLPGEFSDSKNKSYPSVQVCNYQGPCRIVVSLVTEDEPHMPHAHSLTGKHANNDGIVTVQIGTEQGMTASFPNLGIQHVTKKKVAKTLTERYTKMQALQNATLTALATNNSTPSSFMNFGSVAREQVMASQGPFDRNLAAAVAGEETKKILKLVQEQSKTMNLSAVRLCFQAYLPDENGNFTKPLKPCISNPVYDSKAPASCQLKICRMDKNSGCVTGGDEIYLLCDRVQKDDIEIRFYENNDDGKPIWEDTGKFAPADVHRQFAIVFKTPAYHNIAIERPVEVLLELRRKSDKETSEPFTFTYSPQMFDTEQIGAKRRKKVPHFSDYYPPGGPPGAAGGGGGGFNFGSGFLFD
# [1] = target: T2, GST-Nv-NF-kB (Cys allele) (Nematostella vectensis, UniProt E5G601 2-411)
# T2 sequence: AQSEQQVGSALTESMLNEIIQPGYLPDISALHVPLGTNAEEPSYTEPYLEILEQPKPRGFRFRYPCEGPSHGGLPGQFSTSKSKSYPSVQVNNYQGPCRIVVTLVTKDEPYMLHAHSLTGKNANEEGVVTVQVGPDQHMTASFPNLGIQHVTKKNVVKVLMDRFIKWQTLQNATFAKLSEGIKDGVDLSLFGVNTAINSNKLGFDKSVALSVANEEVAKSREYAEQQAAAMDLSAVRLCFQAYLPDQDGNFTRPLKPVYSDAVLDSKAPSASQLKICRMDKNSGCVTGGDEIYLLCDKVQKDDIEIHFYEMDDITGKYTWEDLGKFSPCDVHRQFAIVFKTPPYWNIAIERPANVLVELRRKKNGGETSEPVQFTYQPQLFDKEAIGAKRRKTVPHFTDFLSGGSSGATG
# [2] = target: T3, GST-Nv-NF-kB (Ser allele) (Nematostella vectensis, UniProt A7UNT2 2-411)
# T3 sequence: T2 sequence with Q21R, C66S, S207N, E215Q, V217A, E225K, A268E, D399E
# GST-Co-NF-kB = target: T4, GST-Co-NF-kB (Capsaspora owczarzaki, UniProt F1ARL5 200-546)
# T4 sequence: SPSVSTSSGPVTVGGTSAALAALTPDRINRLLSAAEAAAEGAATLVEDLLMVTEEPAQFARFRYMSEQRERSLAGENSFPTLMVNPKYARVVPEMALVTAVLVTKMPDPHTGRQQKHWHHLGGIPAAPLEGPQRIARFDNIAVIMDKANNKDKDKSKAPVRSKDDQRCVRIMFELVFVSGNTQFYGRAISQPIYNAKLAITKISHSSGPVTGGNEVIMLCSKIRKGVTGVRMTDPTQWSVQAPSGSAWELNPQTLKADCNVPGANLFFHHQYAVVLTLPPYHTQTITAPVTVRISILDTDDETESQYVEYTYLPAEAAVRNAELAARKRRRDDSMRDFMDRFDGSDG
# GST-Dm-Relish = target: T5, GST-Dm-Relish (Drosophila melanogaster, UniProt Q94527 99-473)
# T5 sequence: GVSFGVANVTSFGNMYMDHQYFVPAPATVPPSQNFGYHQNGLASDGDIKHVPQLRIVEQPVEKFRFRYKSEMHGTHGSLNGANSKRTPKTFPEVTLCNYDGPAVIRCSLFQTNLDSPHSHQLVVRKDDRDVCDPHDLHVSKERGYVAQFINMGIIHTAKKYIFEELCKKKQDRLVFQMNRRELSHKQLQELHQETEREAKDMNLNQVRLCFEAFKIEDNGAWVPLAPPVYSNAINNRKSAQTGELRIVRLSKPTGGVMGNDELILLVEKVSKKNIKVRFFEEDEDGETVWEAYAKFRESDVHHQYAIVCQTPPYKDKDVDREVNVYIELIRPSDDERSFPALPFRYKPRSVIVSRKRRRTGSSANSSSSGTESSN
# GST-Aq-NF-kB = target: T6, GST-Aq-NF-kB (Amphimedon queenslandica, UniProt A9Y5G7 2-389)
# T6 sequence: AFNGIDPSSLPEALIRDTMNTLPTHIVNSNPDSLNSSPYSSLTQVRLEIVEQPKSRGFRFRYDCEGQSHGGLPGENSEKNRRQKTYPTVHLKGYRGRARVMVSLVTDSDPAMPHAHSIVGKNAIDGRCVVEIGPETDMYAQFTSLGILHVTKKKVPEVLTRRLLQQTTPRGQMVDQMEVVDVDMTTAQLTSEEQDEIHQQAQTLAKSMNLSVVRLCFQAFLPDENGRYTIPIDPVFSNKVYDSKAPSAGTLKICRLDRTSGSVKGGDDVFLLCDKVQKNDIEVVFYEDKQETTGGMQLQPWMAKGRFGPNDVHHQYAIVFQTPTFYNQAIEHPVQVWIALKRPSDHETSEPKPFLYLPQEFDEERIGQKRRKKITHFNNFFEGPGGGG
# GST-Hu-p50 = GST-Hu-p50 (Homo sapiens, UniProt P19838 7-356)
# Chain of GST-Hu-p50 (P19838 7-356): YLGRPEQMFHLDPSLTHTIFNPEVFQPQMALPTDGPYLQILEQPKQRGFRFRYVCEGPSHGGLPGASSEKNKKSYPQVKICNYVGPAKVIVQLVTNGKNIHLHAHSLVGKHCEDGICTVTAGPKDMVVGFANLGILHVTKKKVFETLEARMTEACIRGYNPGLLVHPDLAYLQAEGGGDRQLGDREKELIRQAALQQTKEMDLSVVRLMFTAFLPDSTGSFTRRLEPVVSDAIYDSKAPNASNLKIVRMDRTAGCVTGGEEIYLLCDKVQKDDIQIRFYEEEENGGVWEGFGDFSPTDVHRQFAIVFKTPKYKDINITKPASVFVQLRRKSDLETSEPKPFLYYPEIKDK
Sequence,binding signal (GST-Ap-NF-kB RHD),binding signal [1],binding signal [2],binding signal (GST-Co-NF-kB),binding signal (GST-Dm-Relish),binding signal (GST-Aq-NF-kB),binding signal (GST-Hu-p50)
CCGATTAACATCAAAATCCCCCGTGATGTTAATCGGGTCTTGATTCGCTTGACGCTGCTG,9.02 z-score,9.33 z-score,10.1 z-score,8.56 z-score,9.89 z-score,7.76 z-score,8.02 z-score
CCGATTAACATCAGGGGTATTTATGATGTTAATCGGGTCTTGATTCGCTTGACGCTGCTG,5.75 z-score,5.26 z-score,5.54 z-score,4.66 z-score,3.79 z-score,5.15 z-score,5.56 z-score
CCGATTAACATCAGGGGAACAACTGATGTTAATCGGGTCTTGATTCGCTTGACGCTGCTG,5.15 z-score,4.83 z-score,5.57 z-score,5.75 z-score,8.64 z-score,5.43 z-score,3.48 z-score
CCGATTAACATCACTACCCCCCCTGATGTTAATCGGGTCTTGATTCGCTTGACGCTGCTG,3.87 z-score,3.41 z-score,2.74 z-score,5.59 z-score,3.94 z-score,3.4 z-score,3.52 z-score
CCGATTAACATCAGGGGGGTATATGATGTTAATCGGGTCTTGATTCGCTTGACGCTGCTG,5.34 z-score,2.99 z-score,4.19 z-score,5.73 z-score,3.95 z-score,4.1 z-score,3.59 z-score
CCGATTAACATCACCATTTCCCCTGATGTTAATCGGGTCTTGATTCGCTTGACGCTGCTG,5.75 z-score,6.95 z-score,9.62 z-score,6.17 z-score,2.11 z-score,4.32 z-score,5.3 z-score
CCGATTAACATCAGGGGAAAAGATGATGTTAATCGGGTCTTGATTCGCTTGACGCTGCTG,5.46 z-score,6.76 z-score,9.01 z-score,7.74 z-score,1.82 z-score,4.78 z-score,5.18 z-score
CCGATTAACATCAGGAATTTCCCTGATGTTAATCGGGTCTTGATTCGCTTGACGCTGCTG,6.77 z-score,10.1 z-score,6.94 z-score,4.93 z-score,5.72 z-score,10.8 z-score,6.03 z-score
CCGATTAACATCAGGGGGCTTTATGATGTTAATCGGGTCTTGATTCGCTTGACGCTGCTG,5.16 z-score,5.53 z-score,4.34 z-score,1.85 z-score,6.23 z-score,5.44 z-score,5.71 z-score
CCGATTAACATCAGGGAATTTACTGATGTTAATCGGGTCTTGATTCGCTTGACGCTGCTG,4.29 z-score,6.69 z-score,6.33 z-score,3.89 z-score,6.87 z-score,6.82 z-score,5.14 z-score
CCGATTAACATCAAGGGGTTCCCTGATGTTAATCGGGTCTTGATTCGCTTGACGCTGCTG,4.99 z-score,3.32 z-score,2.15 z-score,2.13 z-score,9.46 z-score,5.11 z-score,3.25 z-score
